“And” between values parts separate entries of the source, which are not always exact repeats. Equal values may be shown once. The full ranking holds about 2,900 compounds; the median of “NF-kB SEAP reporter activity, fold change vs agonist alone” is about 0.99, and the highest 2% start at about 2.6. The sample holds the highest values, similar compounds and a random draw of the others, so the mix is not that of the screen.
Legend:
RAW-Dual [1] = assay: NF-kB SEAP reporter activity, fold change vs agonist alone; cytotoxicity flag (confluency mask): not cytotoxic; higher = enhanced NF-kB activity
Procedure, shortened: (§1)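 Library stock was pin-tooled at 50 nL into 384-well plates of RAW-Dual macrophages (50,000 cells/well, DMEM), followed 1 h later by a PRR agonist, and the cells were kept at 37 °C, 5% CO2. Supernatant collected after 20 hours was read for IRF by QuantiLuc luminescence and for NF-κB by QuantiBlue absorbance at 620 nm. Reporter activity is fold change over agonist-alone wells, and a well counted as cytotoxic when its IncuCyte confluency was below 70% of agonist controls in both mask sets.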

RAW-Dual [2] = assay: NF-kB SEAP reporter activity, fold change vs agonist alone; higher = enhanced NF-kB activity; conditions: library stock concentration (final ~1000-fold dilution): 10 mM
Procedure, shortened: as §1

RAW-Dual [3] = assay: NF-kB SEAP reporter activity, fold change vs agonist alone; cytotoxicity flag (confluency mask): cytotoxic (confluency <70% of control); higher = enhanced NF-kB activity
Procedure, shortened: as §1

[4] = agonist: ODN 1826 (TLR9) 0.5 ug/mL
[5] = agonist: Pam2CSK4 (TLR2/6) 0.1 ug/mL
[6] = agonist: Pam3CSK4 (TLR2/1) 0.1 ug/mL
[7] = cytotoxicity flag (confluency mask): not cytotoxic, agonist: Imiquimod (TLR7) […]
[8] = cytotoxicity flag (confluency mask): not cytotoxic, agonist: MPLA (TLR4) […]
[9] = cytotoxicity flag (confluency mask): cytotoxic (confluency <70% of control), agonist: MPLA (TLR4) […]
[10] = cytotoxicity flag (confluency mask): cytotoxic (confluency <70% of control), agonist: Imiquimod (TLR7) […]

In the case of CC(C)=CCCC(C)(OC1OC(CO)C(O)C(O)C1O)C1CCC2(C)C1C(O)CC1C3(C)CCC(O)C(C)(C)C3C(OC3OC(CO)C(O)C(O)C3OC3OCC(O)C(O)C3O)CC12C (stereo unspecified) (library stock concentration (final ~1000-fold dilution): 10 mM), the “NF-kB SEAP reporter activity” value (RAW-Dual [1]; agonist: LPS (TLR4) 0.1 ug/mL) is reported as 0.93, the “NF-kB SEAP reporter activity” value (RAW-Dual [1]; [4]) is reported as 1.02 and the “NF-kB SEAP reporter activity” value (RAW-Dual [1]; [5]) is reported as 0.792. The “NF-kB SEAP reporter activity” value (RAW-Dual [1]; [6]) was 0.975.
With CC(C)=CCCC(C)(OC1OC(CO)C(O)C(O)C1O)C1CCC2(C)C1C(O)CC1C3(C)CCC(O)C(C)(C)C3C(OC3OC(CO)C(O)C(O)C3OC3OCC(O)C(O)C3O)CC12C (stereo unspecified) the “NF-kB SEAP reporter activity” value (RAW-Dual [2]; [7]) was 0.818 and the “NF-kB SEAP reporter activity” value (RAW-Dual [2]; [8]) was 0.958.
For CS(=O)(=O)O.Fc1ccc(C2CCNCC2COc2ccc3c(c2)OCO3)cc1 (stereo unspecified), the “NF-kB SEAP reporter activity” value (RAW-Dual [2]; [9]) was 1.43.
For CS(=O)(=O)O.Fc1ccc(C2CCNCC2COc2ccc3c(c2)OCO3)cc1 (stereo unspecified) (library stock concentration (final ~1000-fold dilution): 10 mM), the “NF-kB SEAP reporter activity” value (RAW-Dual [3]; agonist: LPS (TLR4) 0.1 ug/mL) was 1.08, the “NF-kB SEAP reporter activity” value (RAW-Dual [3]; [4]) was 0.542 and the “NF-kB SEAP reporter activity” value (RAW-Dual [3]; [5]) was 0.486. The “NF-kB SEAP reporter activity” value (RAW-Dual [3]; [6]) was 0.425.
In the case of Fc1ccc(Nc2nc(Nc3ccc(-c4nc5ccccc5[nH]4)cc3)nc(N3CCOCC3)n2)cc1, the “NF-kB SEAP reporter activity” value (RAW-Dual [2]; [10]) is reported as 0.399 and the “NF-kB SEAP reporter activity” value (RAW-Dual [2]; [9]) is reported as 1.42.
For Fc1ccc(Nc2nc(Nc3ccc(-c4nc5ccccc5[nH]4)cc3)nc(N3CCOCC3)n2)cc1 (library stock concentration (final ~1000-fold dilution): 10 mM), the “NF-kB SEAP reporter activity” value (RAW-Dual [3]; agonist: LPS (TLR4) 0.1 ug/mL) was 0.621, the “NF-kB SEAP reporter activity” value (RAW-Dual [3]; [4]) was 0.452 and the “NF-kB SEAP reporter activity” value (RAW-Dual [3]; [5]) was 0.212. The “NF-kB SEAP reporter activity” value (RAW-Dual [3]; [6]) was 0.25.
For CCC(CC)(NC(=O)C(C)C)C(=O)NC(CCCNC(=N)N)C(=O)NC1(C(=O)NC(c2ccc(F)cc2)c2ccc(F)cc2)CCCC1 (stereo unspecified) (library stock concentration (final ~1000-fold dilution): 10 mM), the “NF-kB SEAP reporter activity” value (RAW-Dual [1]; agonist: LPS (TLR4) 0.1 ug/mL) was 0.847, the “NF-kB SEAP reporter activity” value (RAW-Dual [1]; [4]) was 0.788 and the “NF-kB SEAP reporter activity” value (RAW-Dual [1]; [5]) was 0.957. The “NF-kB SEAP reporter activity” value (RAW-Dual [1]; [6]) was 0.971.
For CCC(CC)(NC(=O)C(C)C)C(=O)NC(CCCNC(=N)N)C(=O)NC1(C(=O)NC(c2ccc(F)cc2)c2ccc(F)cc2)CCCC1 (stereo unspecified), the “NF-kB SEAP reporter activity” value (RAW-Dual [2]; [7]) was 1.08 and the “NF-kB SEAP reporter activity” value (RAW-Dual [2]; [8]) was 0.867.
With CC/C(C)=C/CC[C@](C)(O)C1CC[C@]2(C)C3C[C@@H](O[C@@H]4O[C@H](CO)[C@@H](O)[C@H](O)[C@H]4O[C@@H]4O[C@@H](C)[C@H](O)[C@@H](O)[C@H]4O)C4C(C)(C)C(O)CC[C@]4(C)C3C[C@H](O)C12 (stereo partly specified) the “NF-kB SEAP reporter activity” value (RAW-Dual [2]; [7]) was 0.952 and the “NF-kB SEAP reporter activity” value (RAW-Dual [2]; [8]) was 0.934.
For CC/C(C)=C/CC[C@](C)(O)C1CC[C@]2(C)C3C[C@@H](O[C@@H]4O[C@H](CO)[C@@H](O)[C@H](O)[C@H]4O[C@@H]4O[C@@H](C)[C@H](O)[C@@H](O)[C@H]4O)C4C(C)(C)C(O)CC[C@]4(C)C3C[C@H](O)C12 (stereo partly specified) (library stock concentration (final ~1000-fold dilution): 10 mM), the “NF-kB SEAP reporter activity” value (RAW-Dual [1]; agonist: LPS (TLR4) 0.1 ug/mL) was 1.2, the “NF-kB SEAP reporter activity” value (RAW-Dual [1]; [4]) was 0.992 and the “NF-kB SEAP reporter activity” value (RAW-Dual [1]; [5]) was 0.952. The “NF-kB SEAP reporter activity” value (RAW-Dual [1]; [6]) was 1.14.
In the case of Cc1ccccc1C(=O)N1CCc2cc(-c3nc(NC(=O)Cc4ccc5c(c4)OCO5)sc3C)ccc21 (library stock concentration (final ~1000-fold dilution): 10 mM), the “NF-kB SEAP reporter activity” value (RAW-Dual [1]; agonist: LPS (TLR4) 0.1 ug/mL) is reported as 1.34 and 1.45, the “NF-kB SEAP reporter activity” value (RAW-Dual [1]; [4]) is reported as 0.971 and 0.758 and the “NF-kB SEAP reporter activity” value (RAW-Dual [1]; [5]) is reported as 0.716 and 0.692. The “NF-kB SEAP reporter activity” value (RAW-Dual [1]; [6]) was 0.695 and 0.61.
CN1C(=O)C(C)(C)Oc2c(-c3cn(C)c(=O)c4[nH]ccc34)cc(S(C)(=O)=O)cc21 was tested, and the “NF-kB SEAP reporter activity” value (RAW-Dual [2]; [10]) was 1.56 and the “NF-kB SEAP reporter activity” value (RAW-Dual [2]; [9]) was 2.34.
CCS(=O)(=O)Nc1ccc(Oc2ccc(F)cc2F)c(-c2cn(C)c(=O)c3[nH]ccc23)c1 (library stock concentration (final ~1000-fold dilution): 10 mM) was tested, and the “NF-kB SEAP reporter activity” value (RAW-Dual [3]; agonist: LPS (TLR4) 0.1 ug/mL) was 3.19, the “NF-kB SEAP reporter activity” value (RAW-Dual [3]; [4]) was 2.18 and the “NF-kB SEAP reporter activity” value (RAW-Dual [3]; [5]) was 0.424. For the same compound, the “NF-kB SEAP reporter activity” value (RAW-Dual [3]; [6]) was 1.13.
With CN1C(=O)C(C)(C)Oc2c(-c3cn(C)c(=O)c4[nH]ccc34)cc(S(C)(=O)=O)cc21 (library stock concentration (final ~1000-fold dilution): 10 mM) the “NF-kB SEAP reporter activity” value (RAW-Dual [3]; agonist: LPS (TLR4) 0.1 ug/mL) was 2.16, the “NF-kB SEAP reporter activity” value (RAW-Dual [3]; [4]) was 1.73 and the “NF-kB SEAP reporter activity” value (RAW-Dual [3]; [5]) was 0.658. The “NF-kB SEAP reporter activity” value (RAW-Dual [3]; [6]) was 1.99.
With CCNC(=O)c1cc2c(-c3cc(C(C)(C)O)ccc3Oc3c(C)cc(F)cc3C)cn(C)c(=O)c2[nH]1 (library stock concentration (final ~1000-fold dilution): 10 mM) the “NF-kB SEAP reporter activity” value (RAW-Dual [3]; agonist: LPS (TLR4) 0.1 ug/mL) was 0.903, the “NF-kB SEAP reporter activity” value (RAW-Dual [3]; [4]) was 1.34 and the “NF-kB SEAP reporter activity” value (RAW-Dual [3]; [5]) was 0.318. For the same compound, the “NF-kB SEAP reporter activity” value (RAW-Dual [3]; [6]) was 0.842.
With CCNC(=O)c1cc2c(-c3cc(C(C)(C)O)ccc3Oc3c(C)cc(F)cc3C)cn(C)c(=O)c2[nH]1 the “NF-kB SEAP reporter activity” value (RAW-Dual [2]; [10]) was 1.4 and the “NF-kB SEAP reporter activity” value (RAW-Dual [2]; [9]) was 1.84.
In the case of CCS(=O)(=O)Nc1ccc(Oc2ccc(F)cc2F)c(-c2cn(C)c(=O)c3[nH]ccc23)c1, the “NF-kB SEAP reporter activity” value (RAW-Dual [2]; [10]) is reported as 1.54 and the “NF-kB SEAP reporter activity” value (RAW-Dual [2]; [9]) is reported as 2.13.
With CC1OC(OC2C(CO)OC(OCC3OC(OC(=O)[C@]45CC[C@@H](C)[C@H](C)[C@H]4C4=CCC6[C@@]7(C)C[C@@H](O)[C@@H](O)[C@@](C)(CO)C7CC[C@@]6(C)[C@]4(C)CC5)C(O)C(O)C3O)C(O)C2O)C(O)C(O)C1O (stereo partly specified) (library stock concentration (final ~1000-fold dilution): 10 mM) the “NF-kB SEAP reporter activity” value (RAW-Dual [1]; agonist: LPS (TLR4) 0.1 ug/mL) was 1.08, the “NF-kB SEAP reporter activity” value (RAW-Dual [1]; [4]) was 0.915 and the “NF-kB SEAP reporter activity” value (RAW-Dual [1]; [5]) was 1.06. For the same compound, the “NF-kB SEAP reporter activity” value (RAW-Dual [1]; [6]) was 1.1.
CC1OC(OC2C(CO)OC(OCC3OC(OC(=O)[C@]45CC[C@@H](C)[C@H](C)[C@H]4C4=CCC6[C@@]7(C)C[C@@H](O)[C@@H](O)[C@@](C)(CO)C7CC[C@@]6(C)[C@]4(C)CC5)C(O)C(O)C3O)C(O)C2O)C(O)C(O)C1O (stereo partly specified) was tested, and the “NF-kB SEAP reporter activity” value (RAW-Dual [2]; [7]) was 0.975 and the “NF-kB SEAP reporter activity” value (RAW-Dual [2]; [8]) was 1.12.
For Cc1c(CN2CCC(Nc3ncnc4sc(CC(F)(F)F)cc34)CC2)ccc2[nH]c(C#N)cc12 (library stock concentration (final ~1000-fold dilution): 10 mM), the “NF-kB SEAP reporter activity” value (RAW-Dual [1]; agonist: LPS (TLR4) 0.1 ug/mL) was 1.32, the “NF-kB SEAP reporter activity” value (RAW-Dual [1]; [4]) was 0.176 and the “NF-kB SEAP reporter activity” value (RAW-Dual [1]; [5]) was 0.631. The “NF-kB SEAP reporter activity” value (RAW-Dual [1]; [6]) was 0.575.
In the case of Cc1c(CN2CCC(Nc3ncnc4sc(CC(F)(F)F)cc34)CC2)ccc2[nH]c(C#N)cc12, the “NF-kB SEAP reporter activity” value (RAW-Dual [2]; [7]) is reported as 0.878 and the “NF-kB SEAP reporter activity” value (RAW-Dual [2]; [8]) is reported as 0.915.
In the case of O=C(NC1=CC(=O)[C@H]2O[C@H]2[C@H]1O)c1ccccc1O, the “NF-kB SEAP reporter activity” value (RAW-Dual [2]; [7]) is reported as 1 and the “NF-kB SEAP reporter activity” value (RAW-Dual [2]; [8]) is reported as 1.08.
With O=C(NC1=CC(=O)[C@H]2O[C@H]2[C@H]1O)c1ccccc1O (library stock concentration (final ~1000-fold dilution): 10 mM) the “NF-kB SEAP reporter activity” value (RAW-Dual [1]; agonist: LPS (TLR4) 0.1 ug/mL) was 0.727, the “NF-kB SEAP reporter activity” value (RAW-Dual [1]; [4]) was 0.951 and the “NF-kB SEAP reporter activity” value (RAW-Dual [1]; [5]) was 0.806. The “NF-kB SEAP reporter activity” value (RAW-Dual [1]; [6]) was 0.551.
In the case of COc1cc(OC)c(C=CS(=O)(=O)Cc2ccc(OC)c(NCC(=O)O)c2)c(OC)c1, the “NF-kB SEAP reporter activity” value (RAW-Dual [2]; [7]) is reported as 2.64 and the “NF-kB SEAP reporter activity” value (RAW-Dual [2]; [8]) is reported as 2.27.
